Reference: paper PMC4336329 (PLoS ONE, 2015)
In all, about 310,000 compounds went through this assay and about 14,000 (4.5%) showed an effect of 50% or more. The effect is printed as a negative number. Shown is part of a subset that was picked to be rich in strong results.

Biological target: human ether-à-go-go-related gene (hERG) potassium channel (human, UniProt Q12809)
Assay: primary screen, population patch clamp on CHO cells stably expressing hERG; higher = less effect of the substance
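Further: peak tail current of the secondary pulse compared with the same well before compound.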

human ether-à-go-go-related gene (hERG) potassium channel, sequence (Q12809 whole entry, looked up): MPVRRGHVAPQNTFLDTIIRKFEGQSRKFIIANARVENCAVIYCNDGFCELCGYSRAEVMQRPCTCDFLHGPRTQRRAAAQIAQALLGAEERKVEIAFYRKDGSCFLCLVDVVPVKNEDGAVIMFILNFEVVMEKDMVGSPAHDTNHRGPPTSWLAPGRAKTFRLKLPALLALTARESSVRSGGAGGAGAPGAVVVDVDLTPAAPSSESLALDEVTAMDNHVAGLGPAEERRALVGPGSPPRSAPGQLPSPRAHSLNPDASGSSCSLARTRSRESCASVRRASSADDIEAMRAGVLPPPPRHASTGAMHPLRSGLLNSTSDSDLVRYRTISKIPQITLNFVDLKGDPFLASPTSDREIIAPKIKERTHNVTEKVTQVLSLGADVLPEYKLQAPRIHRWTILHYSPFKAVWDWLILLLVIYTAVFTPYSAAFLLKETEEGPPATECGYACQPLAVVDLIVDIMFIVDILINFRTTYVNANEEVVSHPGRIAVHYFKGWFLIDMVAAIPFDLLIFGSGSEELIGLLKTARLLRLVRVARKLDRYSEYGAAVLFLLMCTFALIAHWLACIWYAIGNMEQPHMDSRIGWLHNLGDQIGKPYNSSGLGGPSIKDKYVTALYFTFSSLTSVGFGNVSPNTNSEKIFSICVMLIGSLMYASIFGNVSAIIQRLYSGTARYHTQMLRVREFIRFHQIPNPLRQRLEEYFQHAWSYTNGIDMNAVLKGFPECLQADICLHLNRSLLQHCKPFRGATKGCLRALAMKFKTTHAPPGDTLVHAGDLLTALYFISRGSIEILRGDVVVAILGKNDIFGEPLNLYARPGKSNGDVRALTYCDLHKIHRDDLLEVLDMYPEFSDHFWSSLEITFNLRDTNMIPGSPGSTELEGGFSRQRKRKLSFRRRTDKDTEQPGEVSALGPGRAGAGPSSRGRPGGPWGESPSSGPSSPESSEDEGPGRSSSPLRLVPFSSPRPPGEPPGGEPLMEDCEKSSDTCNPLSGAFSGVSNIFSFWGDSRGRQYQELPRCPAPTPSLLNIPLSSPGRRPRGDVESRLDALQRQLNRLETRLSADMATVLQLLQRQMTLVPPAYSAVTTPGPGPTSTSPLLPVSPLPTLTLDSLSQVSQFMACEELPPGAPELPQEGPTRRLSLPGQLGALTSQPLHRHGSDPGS

| Compound | hERG current change (%, negative = inhibition) at 10uM |
| --- | --- |
| Cc1c(CNCCc2ccc(Cl)cc2)c(C(=O)O)c(C)n1Cc1ccccc1 | -50.1% |
| O=C(CC1SC(=Nc2ccc3c(c2)OCCO3)NC1=O)Nc1ccc(F)cc1F (stereo not drawn) | 8.62% |
| COc1cccc(CN2CCN(C(c3ccccc3)c3ccccc3)CC2)c1O.O=C(O)C(=O)O | -64.5% |
| CC(C)c1ccc(NC(=O)COC(=O)c2cc(=O)[nH]c3ccccc23)cc1 | -8.12% |
| CC(C)(C)C(=O)N1CCN(c2ccc(NC(=O)c3ccc([N+](=O)[O-])o3)cc2)CC1 | 10.2% |
| c1ccc(-n2nnc3cnccc32)cc1 | 12% |
| COc1ccccc1NC(=O)c1cc(-c2ccc(C)o2)nc2ccccc12 | -60.7% |
| O=C1c2ccccc2NC2(CCCC2)N1N=C1CCCC1 | -12.2% |
| CCc1ccc(NC(=O)C2CCN(S(=O)(=O)c3ccc4c(c3)NC(=O)C(C)S4)CC2)cc1 (stereo not drawn) | 19.2% |
| CCOc1cc(CNC2CCCC2)cc(Cl)c1OCc1ccccc1.Cl | -10.3% |
| NC(N)=NC(=O)c1nc(Cl)c(N)nc1N | -3.88% |
| O=C(COC(=O)C1=COCCO1)Nc1ccc(F)c(F)c1 | -1.21% |
| COC(=O)C1Sc2[nH]c(=O)sc2C2c3ccccc3OC(=O)C12 (stereo not drawn) | -22.6% |
| CC(C)(C)NC(=O)CCC1COc2ccccc2O1 (stereo not drawn) | -4.27% |
| c1ccc(-n2c(-c3ccncc3)nnc2N2CCOCC2)cc1 | 16.9% |
| CC1(C)CC(=O)c2c(O)cc(OCc3ccc([N+](=O)[O-])cc3)cc2O1 | 15.1% |
| COc1cc(/C=C2/SC(=S)NC2=O)ccc1OS(=O)(=O)c1ccc(C)cc1 | 39.8% |
| CCOc1ccc(CC(=O)N2CCN=C2SCc2ccc([N+](=O)[O-])cc2)cc1 | 5.05% |
| O=C(CCc1nnc2ccc(N3CCCC3)nn12)Nc1cc(F)ccc1F | -50.4% |
| CN(CCc1cn[nH]c1)Cc1nc(C(c2ccccc2)c2ccccc2)no1 | -38.5% |
| CN(CC(=O)N1CCN(c2ccc(F)cc2)CC1)S(=O)(=O)c1ccc(F)cc1 | -53.2% |
| CC(=O)c1cccc(NC(=O)N2CC(C)OC(C)C2)c1 (stereo not drawn) | 10.4% |
| CCCn1c(N2CCN(C(=O)Nc3ccccc3)CC2)nc2ccccc21 | -35.9% |

| Compound | hERG current change (%, negative = inhibition) at 10uM |
| --- | --- |
| O=C(COc1ccc(F)cc1)Nc1cc(S(=O)(=O)N2CCCCC2)ccc1N1CCCCC1 | 9.98% |
| CO/N=C/CC(=O)Nc1ccc(F)cc1F | 13.3% |
| CN1CCN(C(=O)C2=C[C@H](c3ccc4c(c3)OCO4)C[C@H](OCCCCO)O2)CC1 | -8.06% |
| CCOC(=O)N1CCC(N2C(=O)c3ccc(C(=O)Nc4ccc(OC)c(OC)c4)cc3C2=O)CC1 | 23.2% |
| CCn1c(=O)c([N+](=O)[O-])c(NC2CCS(=O)(=O)C2)c2ccccc21 (stereo not drawn) | 5.85% |
| Cc1c(C(=O)Nc2nnc(C(F)(F)F)s2)oc2ccccc12 | 13.1% |
| O=C(c1ccc(Cl)cc1)C1CCCN(Cc2ccc3ncccc3c2)C1 (stereo not drawn) | -64.3% |
| O=C(O)C(=O)O.O=C(c1ccc([N+](=O)[O-])cc1)N1CCN(Cc2ccccc2[N+](=O)[O-])CC1 | -75% |
| CN(CC(=O)N1CCN(c2ccccn2)CC1)S(=O)(=O)c1ccc(Br)cc1 | -54.8% |
| CCCCCCCCn1sccc1=O | -33.8% |
| O=C(Nc1ccc2c(c1)OCO2)c1ccc(CN2CCOCC2)cc1 | 10.1% |
| COc1ccc2c(c1)CC/C(=C/c1ccccn1)C2=O | 3.19% |
| Cn1c(Cc2cccc3ccccc23)nnc1SCC(=O)N1CCN(c2cccc(Cl)c2)CC1 | -25.7% |
| C=CCn1c(=N)c(C#N)cc2c(=O)n3ccccc3nc21 | -35.3% |
| CCOc1ccc2oc(C(=O)OCC(=O)NC3CCCC3)c(C)c2c1 | 11.1% |
| CC(=O)c1ccc(N2CCN(C(=O)Cn3cnc(S(=O)(=O)N4CCCCC4)c3)CC2)cc1 | 7.48% |
| Cc1cccc(-c2nc3ccccc3c(=O)n2NC(=O)c2ccc([N+](=O)[O-])c(C)c2)c1 | 14.5% |
| CCN(CC)S(=O)(=O)N1CCC(C(=O)NC2CCCc3ccccc32)CC1 (stereo not drawn) | -8% |
| CNC(=O)CCn1nc(-c2ccc(C)cc2)c2ccccc2c1=O | -8.28% |
| Cc1ccc([N+](=O)[O-])cc1NC(=O)c1cccs1 | 18.4% |
| CCN1CCN(C(=O)CS(=O)Cc2nc(-c3cccc(C)c3)oc2C)CC1 (stereo not drawn) | 3.36% |
| COc1ccc(NC(=O)CSc2ccc3nnc(-c4cccnc4)n3n2)cc1OC | 1.17% |
